PAFAH2 FP inh = PAFAH2 (human) inhibition; recombinant PAFAH2, FP-rhodamine activity probe, fluorescence polarization; inhibition, % at 3.39 µM; 0.99% of 340,000 active;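 active means inhibition above the mean over all tested compounds plus 3 SD, cut at about 30% in these data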;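 further: inhibitors block probe labeling of enzyme so polarization drops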
PAFAH1B3 inh = inhibitors of human PAFAH1B3. recombinant PAFAH1B3, FP-rhodamine probe, fluorescence polarization. 0.28% of 340,000 active. inhibition, % at 3.39 µM. Q15102. AID 492972;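 active means inhibition above the screen-wide average of all tested compounds plus 3 SD, cut at about 25% in these data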
pPAFAH FP inh = pPAFAH (human) enzyme inhibition | recombinant pPAFAH, FP-rhodamine probe fluorescence polarization | inhibition, % at 3.39 µM | 1.5% of 330,000 active;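 active means inhibition above the mean inhibition across the screen plus 3 SD, cut at about 25% in these data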;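 further: inhibitors block binding of the rhodamine activity-based probe so polarization drops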
DAGLB inhibitor = blocks human DAGLB lipase activity | 0.059% of 340,000 active | HEK293T DAGLB membrane lysate, EnzChek fluorogenic substrate | Q8NCG7 | inhibition, % at 5.17 µM; in the data active means inhibition above about 34%
HTRA1 inh = blocks human HTRA1 serine peptidase. inhibition, % at 5.96 µM. 0.5% of 340,000 active. recombinant HTRA1, FP-rhodamine activity-based probe, fluorescence polarization. Q92743; in the data active means inhibition above about 36%
Target sequence (Q92743 whole entry, looked up): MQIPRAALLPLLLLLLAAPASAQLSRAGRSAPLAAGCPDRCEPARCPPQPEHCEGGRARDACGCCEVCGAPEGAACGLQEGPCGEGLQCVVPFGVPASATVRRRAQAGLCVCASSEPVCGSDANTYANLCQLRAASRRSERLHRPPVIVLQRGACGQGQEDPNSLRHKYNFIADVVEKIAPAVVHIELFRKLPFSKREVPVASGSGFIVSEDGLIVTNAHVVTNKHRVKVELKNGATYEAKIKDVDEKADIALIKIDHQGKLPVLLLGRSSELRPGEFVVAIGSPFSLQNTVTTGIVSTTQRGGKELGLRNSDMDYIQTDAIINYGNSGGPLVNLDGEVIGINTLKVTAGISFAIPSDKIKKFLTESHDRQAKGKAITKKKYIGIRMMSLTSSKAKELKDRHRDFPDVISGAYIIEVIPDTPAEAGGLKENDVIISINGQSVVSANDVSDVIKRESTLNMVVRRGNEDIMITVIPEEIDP
PAFAH1B2 inh = blocks human PAF acetylhydrolase 1b catalytic subunit 2. recombinant PAFAH1B2, FP-rhodamine activity probe, fluorescence polarization. inhibition, % at 3.39 µM. AID 492953. P68402. 1.2% of 340,000 active;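 active means inhibition above the mean of all tested compounds plus 3 SD, cut at about 24% in these data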
Numbers stand for hits; – = inactive; · = no result given. Hits are enriched below; roughly 2.8% of the tested compounds scored in any of these assays.

SMILES	PAFAH2 FP inh	PAFAH1B3 inh	pPAFAH FP inh	DAGLB inhibitor	HTRA1 inh	PAFAH1B2 inh
COC(=O)c1[nH]c2cc(OC)ccc2c1NC(=O)CCN1CCCC(C)(C)C1	–	–	–	–	–	–
Clc1ccc(CNc2nc(CN3CCOCC3)nc3scc(-c4ccccc4)c23)cc1	–	–	33	–	–	–
CCN(C1CCCCC1)S(=O)(=O)c1ccc(S(=O)(=O)NCCc2ccncc2)cc1	–	–	–	–	–	25.1
COc1cccc(CC(=O)Nc2cc(S(=O)(=O)N3CCOCC3)ccc2N2CCOCC2)c1	–	–	–	–	–	–
CN(C)c1ccc(C(=O)OCC(=O)NCCCc2ccccc2)cc1	85.2	–	32.8	–	–	–
COc1ccc([N+](=O)[O-])cc1NC(=O)C1CCCO1 (stereo not drawn)	–	–	–	–	–	–
CC(C)Oc1ccc(S(=O)(=O)N2CCOCC2)cc1NC(=O)C1CCCCC1	–	–	–	–	–	–
COc1ccc(C(=O)COC(=O)CCCC(=O)NC2CCCCC2)cc1	–	–	–	–	–	–
O=C(COC(=O)CN1C(=O)C2CCCCC2C1=O)Nc1c(Cl)cccc1Cl (stereo not drawn)	–	–	–	–	–	–
N#CC1=C(N)C2=CCCC[C@H]2[C@H](c2ccc(Br)cc2)C1(C#N)C#N	–	–	28	–	–	–
CN(C)CCCN1c2ccccc2Sc2ccc(C(F)(F)F)cc21	–	–	–	–	–	–
O=C(COC(=O)c1ccccc1Cl)Nc1cccnc1Cl	–	–	–	–	–	–
CC(C)(C)c1ccc(C(=O)NCC(=O)N2CCC3(CC2)NCCc2[nH]cnc23)cc1	–	–	–	–	–	–
O=C(COC(=O)c1cccnc1Cl)NC1CCCc2ccccc21 (stereo not drawn)	–	–	–	–	–	–
Cc1ccccc1CS(=O)(=O)CCC(=O)N1CCN(c2ccc(N3CCOCC3)nn2)CC1	–	–	27	–	–	–
COc1ccc(CNC(=O)COc2ccc(S(=O)(=O)N3CCCCC3)cc2)cc1	–	–	27.5	–	–	–
Cc1sc2ncnc(SCC(=O)N3CCCC(C(F)(F)F)C3)c2c1C (stereo not drawn)	–	–	–	–	–	–
CCOc1ccc(CN2CCNC(=O)C2CC(=O)NCCN2CCOC2=O)cc1 (stereo not drawn)	–	–	–	–	–	–
O=C(C1CCOCC1)N1CCCC(N2CCN(c3ccc(F)cc3)CC2)C1 (stereo not drawn)	–	–	–	–	–	–
CNS(=O)(=O)c1cccc(C(=O)OCC(=O)NCc2ccccc2)c1	–	–	–	–	–	–
Cc1cc(SCC2=NNC(=O)C2)c(Cl)cc1Cl	–	–	28	–	–	–
Cc1c(Cl)cccc1NC(=O)CCNC(=O)N1CC(=O)Nc2ccccc21	–	–	–	–	–	–
O=C1CCC(C(=O)OCc2nnc(-c3ccccc3)o2)=NN1	–	–	–	–	–	–
COc1ccc(CN(C)C(=O)CCc2ccc(S(=O)(=O)N3CCCCCC3)cc2)c(OC)c1	–	–	–	–	–	–
O=[N+]([O-])c1ccc(SCCc2ccccn2)cc1	–	–	–	–	–	–
SMILES	PAFAH2 FP inh	PAFAH1B3 inh	pPAFAH FP inh	DAGLB inhibitor	HTRA1 inh	PAFAH1B2 inh
COCCN(C(=O)c1ccc(OCC(C)C)cc1)c1c(N)n(Cc2ccccc2)c(=O)[nH]c1=O	–	–	31	–	–	–
O=C(O)c1cc(S(=O)(=O)N(Cc2ccccc2)c2ccc(Cl)cc2)ccc1Cl	–	–	–	–	–	29
COc1cc(C)c(/C=C/C(C)=C/C=C/C(C)=C/C(=O)O)c(C)c1C	–	–	29	–	–	–
CSc1nc(N)c(C(=O)NC2CCCCC2)s1	–	–	–	–	–	–
CC1(C)CC=CC(COC(=O)c2ccccc2C(=O)O)C1 (stereo not drawn)	–	–	·	–	–	29.4
Cc1ccc(S(=O)(=O)/N=C2/C=C(Sc3ncn[nH]3)C(=O)c3ccccc32)cc1	75	48	–	–	–	51
COC(=O)c1ccc(-n2c(C)cc(C(=O)CSc3cccc[n+]3[O-])c2C)cc1	–	–	–	–	–	–
O=C(NCC1CCCO1)c1onc(CSc2ccc(Cl)cc2)c1C(=O)O (stereo not drawn)	–	–	–	–	–	24.8
Cc1ccc(S(=O)(=O)N2CCN(C(=S)NCCc3ccccc3)CC2)cc1	–	–	–	–	–	45
O=C(CCSc1ccc(Cl)cc1)NN=C1CCCCCC1	–	–	–	–	–	25
C/C(=N\Nc1ccc(F)cc1F)c1cccs1	·	·	–	·	·	·
O=C(COC(=O)C1CC1)Nc1ccc(Cl)cc1Cl	63.8	–	–	–	–	–
CCCCCSc1nnc(-c2cc(Br)ccc2N)c(=O)[nH]1	–	–	–	–	–	27
CC(C)n1c(=S)[nH]c2scc(-c3cccs3)c2c1=O	–	–	33	–	–	–
O=S(=O)(NC1C2CC3CC(C2)CC1C3)c1ccccc1 (stereo not drawn)	–	–	–	–	–	26
NC(=O)COC(=O)CC12CC3CC(CC(Br)(C3)C1)C2	–	–	–	–	–	27
CCN(CC(=O)Nc1ccc(NC(C)=O)cc1)C(=O)c1ccccc1CCc1ccccc1	–	–	–	–	–	–
COc1ccccc1NC(=O)COC(=O)CCC1CCCC1	–	–	29	–	–	–
Cc1ccc(C)c(S(=O)(=O)N2CCN(C(=O)/C=C/c3ccco3)CC2)c1	–	–	30	–	–	–
CCCCCCN(C(=O)CCCCCN1C(=O)NC(c2ccc(-c3ccccc3)cc2)C(C(=O)OCc2ccccc2)=C1C)C(C)C(=O)NCCCC (stereo not drawn)	·	·	28	·	·	·
NC(=S)n1[nH]c(-c2ccc([N+](=O)[O-])cc2)c(N=Nc2ccccc2[N+](=O)[O-])c1=O	–	–	·	–	–	–
Oc1c(Cl)cc(Cl)cc1Sc1cc(Cl)cc(Cl)c1O	·	·	77	·	·	·
CCOC(=O)CSc1ncc(-c2ccc([N+](=O)[O-])cc2)[nH]1	–	–	31	–	–	–
CCn1nc(C(=O)OCC(=O)N2CC(=O)Nc3ccccc32)c2ccccc2c1=O	–	–	–	–	–	–
Cc1cc(O)c(C(=O)/C=C/c2ccc(C(C)C)cc2)c(=O)o1	–	–	·	–	–	27.7
N#CC(C#N)=Cc1cnc(N2CCN(c3ccccc3)CC2)s1	–	–	–	–	–	–
O=[N+]([O-])c1ccc(N/N=C/c2c[nH]c3ccccc23)cc1	–	–	–	–	–	–
Cc1ccc(Cc2cnc(NC(=O)C3CCCO3)s2)cc1 (stereo not drawn)	–	–	–	–	–	28.3
CCN(c1ccccc1)S(=O)(=O)c1ccc(OC)c(NS(=O)(=O)c2cccs2)c1	–	–	–	–	–	30

Screening results deposited in PubChem by The Scripps Research Institute Molecular Screening Center.
